# Reference: PubChem BioAssay
# Active and inactive are the calls of the source. Unless noted, how the calls were made is not given here.
# Key:
# [1] = anti-His antibody binders, primary screen, artefact control for SMM control protein annotation, biochemical, small-molecule microarray, 635 nm fluorescence (AID 1128); conditions: anti-His Alexa647 antibody binding, higher = more signal;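 further: score merges feature fluorescence with signal-to-noise for each printed compound spot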
# [2] = tested on: Human papillomavirus type 1a E7 protein (residues 1-88); experiment: HPV1a E7 small-molecule binders, primary screen, biochemical, small-molecule microarray, residues 1-88, 635 nm (AID 1129); conditions: small-molecule microarray binding, fluorescence 635 nm; higher = more signal
# [3] = molecular target: Focal adhesion kinase 1 (Homo sapiens) (UniProt Q05397); experiment: small-molecule microarray binders of FAK, primary screen, biochemical, 635/667 nm fluorescence, BSA, DTT (AID 1130); conditions: PTK2 binding, 635 nm fluorescence, higher = more signal;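 further: composite of spot emission at 667 nm and signal to noise over triplicate slides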
# Focal adhesion kinase 1 (Homo sapiens), sequence (Q05397 whole entry, looked up): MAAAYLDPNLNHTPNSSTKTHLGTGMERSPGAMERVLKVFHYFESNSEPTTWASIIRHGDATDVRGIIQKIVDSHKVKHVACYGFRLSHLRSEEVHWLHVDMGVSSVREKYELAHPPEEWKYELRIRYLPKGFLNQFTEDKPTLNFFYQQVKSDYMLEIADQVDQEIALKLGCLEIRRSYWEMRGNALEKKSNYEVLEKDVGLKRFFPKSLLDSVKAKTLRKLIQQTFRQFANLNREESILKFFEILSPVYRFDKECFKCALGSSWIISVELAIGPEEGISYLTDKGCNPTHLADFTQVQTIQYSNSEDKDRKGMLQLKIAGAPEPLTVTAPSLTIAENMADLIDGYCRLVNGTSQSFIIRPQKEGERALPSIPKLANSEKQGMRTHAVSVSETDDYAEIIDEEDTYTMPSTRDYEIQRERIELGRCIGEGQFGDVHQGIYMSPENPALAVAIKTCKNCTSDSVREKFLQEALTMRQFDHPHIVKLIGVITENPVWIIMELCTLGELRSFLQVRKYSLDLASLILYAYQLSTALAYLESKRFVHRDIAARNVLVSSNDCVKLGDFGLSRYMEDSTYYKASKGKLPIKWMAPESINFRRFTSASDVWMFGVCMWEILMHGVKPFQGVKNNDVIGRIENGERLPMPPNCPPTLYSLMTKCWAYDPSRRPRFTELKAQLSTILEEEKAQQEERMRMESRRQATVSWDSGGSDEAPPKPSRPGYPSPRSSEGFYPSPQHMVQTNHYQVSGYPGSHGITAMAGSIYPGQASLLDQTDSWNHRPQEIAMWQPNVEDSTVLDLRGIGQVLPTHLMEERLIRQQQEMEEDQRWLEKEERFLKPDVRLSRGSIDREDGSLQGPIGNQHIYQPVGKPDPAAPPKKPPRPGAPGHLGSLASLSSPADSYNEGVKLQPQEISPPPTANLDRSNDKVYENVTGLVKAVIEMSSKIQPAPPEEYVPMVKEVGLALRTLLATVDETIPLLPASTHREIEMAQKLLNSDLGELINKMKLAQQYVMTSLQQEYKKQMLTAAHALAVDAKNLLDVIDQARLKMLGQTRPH
# [4] = tested on: Fibrinogen (Alexa647-labelled); experiment: fibrinogen binders on compound microarrays, profiling panel, artefact control for SMM control-protein annotation, biochemical, small-molecule microarray, 635/667 nm fluorescence (AID 1131); conditions: fibrinogen-A647 binding fluorescence, higher = more signal;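 further: z-score merges 667 nm fluorescence with per-spot signal-to-noise over triplicate slides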
# [5] = molecular target: Follistatin (Homo sapiens) (UniProt P19883); experiment: follistatin binders on small-molecule microarrays, primary screen, biochemical, small-molecule microarray, 635/667 nm fluorescence (AID 1132); conditions: FST binding, 635 nm fluorescence, higher = more signal
# Follistatin (Homo sapiens), sequence (P19883 whole entry, looked up): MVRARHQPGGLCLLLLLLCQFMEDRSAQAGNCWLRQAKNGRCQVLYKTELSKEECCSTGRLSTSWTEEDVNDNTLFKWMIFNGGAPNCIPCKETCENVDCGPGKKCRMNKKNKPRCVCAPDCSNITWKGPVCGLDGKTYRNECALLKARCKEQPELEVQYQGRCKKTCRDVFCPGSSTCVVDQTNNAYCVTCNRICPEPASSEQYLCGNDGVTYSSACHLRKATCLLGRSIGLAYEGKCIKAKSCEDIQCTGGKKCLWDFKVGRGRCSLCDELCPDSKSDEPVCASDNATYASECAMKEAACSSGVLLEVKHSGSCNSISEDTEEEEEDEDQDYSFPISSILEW
# [6] = molecular target: Fibroblast growth factor 2 (Homo sapiens) (UniProt P09038); experiment: FGF2 binders on small-molecule microarrays, primary screen, biochemical, small-molecule microarray, 635/667 nm fluorescence (AID 1133); conditions: small-molecule microarray binding, FGF2, fluorescence 635/667; higher = more signal
# Fibroblast growth factor 2 (Homo sapiens), sequence (P09038 whole entry, looked up): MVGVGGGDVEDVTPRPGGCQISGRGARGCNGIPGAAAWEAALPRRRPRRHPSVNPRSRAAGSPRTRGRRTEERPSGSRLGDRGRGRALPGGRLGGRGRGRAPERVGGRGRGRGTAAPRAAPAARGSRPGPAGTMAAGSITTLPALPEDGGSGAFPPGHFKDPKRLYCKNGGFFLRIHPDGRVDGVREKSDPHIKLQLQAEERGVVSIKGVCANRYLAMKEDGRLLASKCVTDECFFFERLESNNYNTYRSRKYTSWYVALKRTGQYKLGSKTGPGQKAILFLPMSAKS
# [7] = mitochondrial membrane potential change in A549 cells, profiling panel, cell-based, JC-1 fluorescence, basal, 24 h, 100 nL (AID 1138); conditions: higher = more signal;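 further: A549 lung adenocarcinoma cells under basal conditions with no added stimulus; test concentration not given here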
# Lefty1 = Lefty1 binders on small-molecule microarrays, primary screen, biochemical, small-molecule microarray, 635/667 nm fluorescence (AID 1139); conditions: small-molecule microarray binding, fluorescence 635/667; higher = more signal
# [8] = tested on: wheat germ agglutinin (Triticum aestivum), Alexa647-labelled; experiment: wheat germ agglutinin binders on compound microarrays, profiling panel, artefact control for SMM control-protein annotation, biochemical, small-molecule microarray, 635/667 nm fluorescence (AID 1140); conditions: WGA-A647 binding, 635 nm fluorescence, higher = more signal;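 further: score merges 667 nm feature emission with signal to noise over triplicate slides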
# [9] = molecular target: Luciferin 4-monooxygenase (Photinus pyralis) (UniProt P08659); experiment: firefly luciferase enzyme inhibitors, primary screen, biochemical, luminescence, purified enzyme, 2006 set (AID 1141); conditions: SteadyGlo luminescence, 30 min, higher = more signal, called active from +8 up or from −8 down;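 further: cell-free assay with purified firefly luciferase at 100 ng per well in PBS; test concentration not given here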
# Luciferin 4-monooxygenase (Photinus pyralis), sequence (P08659 whole entry, looked up): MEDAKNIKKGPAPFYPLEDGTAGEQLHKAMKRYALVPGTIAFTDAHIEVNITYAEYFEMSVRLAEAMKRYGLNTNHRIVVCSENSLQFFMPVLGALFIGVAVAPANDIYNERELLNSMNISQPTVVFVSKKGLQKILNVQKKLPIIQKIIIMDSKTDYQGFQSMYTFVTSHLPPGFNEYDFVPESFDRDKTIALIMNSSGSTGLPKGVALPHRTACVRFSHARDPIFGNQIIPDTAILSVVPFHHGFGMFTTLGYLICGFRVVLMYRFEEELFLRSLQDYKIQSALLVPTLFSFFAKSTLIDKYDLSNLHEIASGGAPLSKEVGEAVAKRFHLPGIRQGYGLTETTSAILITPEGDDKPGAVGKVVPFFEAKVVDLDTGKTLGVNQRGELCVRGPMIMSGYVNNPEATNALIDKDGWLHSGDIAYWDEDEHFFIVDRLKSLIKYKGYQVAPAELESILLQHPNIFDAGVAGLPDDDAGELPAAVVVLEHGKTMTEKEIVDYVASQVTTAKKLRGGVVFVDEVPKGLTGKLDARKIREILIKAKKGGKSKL
# [10] = tested on: Wnt5a (protein binding on small-molecule microarray); experiment: Wnt5a binders on small-molecule microarray, primary screen, biophysical, 635/667 nm fluorescence (AID 1142); conditions: 635 nm fluorescence, higher = more signal;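 further: fluorescence read at 667 nm with signal to noise per printed feature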
# [11] = cell viability in Huh7 cells, primary screen, cytotoxicity control for HCV replication inhibitor project, CellTiter-Glo luminescence, basal, 48 h (AID 1143); conditions: Huh7 HCV replicon, higher = more signal, called active from +8 up or from −8 down;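 further: Huh7 hepatoma cells carrying a hepatitis C replication reporter with no stimulus; test concentration not given here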
# [12] = P. aeruginosa biofilm formation inhibitors, primary screen, PAO1 strain, BacTiter-Glo luminescence, LB-PBS (AID 1144); conditions: 12 h, higher = more signal
# [13] = CREB reporter modulators without forskolin, primary screen, cell-based, PC12, CRE-LacZ reporter, unstimulated (AID 1145); conditions: no forskolin, luminescence, 4.5 h, higher = more signal, called active from +8 up or from −8 down
# [14] = CREB reporter modulators under forskolin, primary screen, cell-based, PC12, CRE-LacZ reporter, forskolin-stimulated (AID 1146); conditions: luminescence, 4.5 h, higher = more signal, called active from +8 up or from −8 down;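 further: PC12 cells with 6xCRE LacZ reporter stimulated by forskolin 10 µM; beta-galactosidase reporter signal reflecting CREB driven transcription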
# [15] = molecular target: Streptavidin (Streptomyces avidinii) (UniProt P22629); experiment: streptavidin binders on small-molecule microarray, primary screen, artefact control for SMM compound annotation, biophysical, 635/667 nm fluorescence (AID 1147); conditions: streptavidin binding, higher = more signal;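 further: signal reflects streptavidin binding to arrayed compounds as a control protein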
# Streptavidin (Streptomyces avidinii), sequence (P22629 whole entry, looked up): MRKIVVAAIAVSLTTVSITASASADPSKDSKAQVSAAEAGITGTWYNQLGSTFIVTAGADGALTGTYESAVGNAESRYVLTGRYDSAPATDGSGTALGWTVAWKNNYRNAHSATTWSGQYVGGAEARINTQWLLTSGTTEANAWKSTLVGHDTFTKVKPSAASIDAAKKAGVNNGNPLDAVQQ
# [16] = small-molecule binders of probe aInhba, primary screen, biochemical, small-molecule microarray, 635/667 nm fluorescence (AID 1148); conditions: higher = more signal;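 further: score merges 667nm spot fluorescence with signal-to-noise for antibody binding to printed compounds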
# Torsin-1A (Homo sapiens) [17] = molecular target: Torsin-1A (Homo sapiens) (UniProt O14656); experiment: torsin A binders from cell lysate, primary screen, small-molecule microarray, wild-type, 635/667 nm (AID 1149); conditions: COS7 hTOR1A-WT lysate, 635 nm fluorescence, higher = more signal
# Torsin-1A (Homo sapiens), sequence (O14656 whole entry, looked up): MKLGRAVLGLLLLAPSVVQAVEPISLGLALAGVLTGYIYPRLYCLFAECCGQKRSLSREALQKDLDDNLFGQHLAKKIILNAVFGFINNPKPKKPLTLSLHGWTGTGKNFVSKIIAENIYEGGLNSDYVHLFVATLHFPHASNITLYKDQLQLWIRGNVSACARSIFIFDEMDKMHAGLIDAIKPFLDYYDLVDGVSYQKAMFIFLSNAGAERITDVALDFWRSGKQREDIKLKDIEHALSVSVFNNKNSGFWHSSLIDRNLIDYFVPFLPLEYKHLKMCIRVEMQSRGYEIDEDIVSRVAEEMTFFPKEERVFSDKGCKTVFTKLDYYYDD
# Torsin-1A (Homo sapiens) [18] = molecular target: Torsin-1A (Homo sapiens) (UniProt O14656); experiment: small-molecule binders of mutant TOR1A in lysate, primary screen, cell lysate, small-molecule microarray, COS7 lysate, 635/667 nm fluorescence (AID 1150); conditions: COS7 hTOR1A mutant lysate, 635 nm fluorescence, higher = more signal;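 further: score pools 667 nm emission and signal to noise measuring lysate protein binding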
# [19] = tested on: Sonic hedgehog protein (Shh); experiment: small-molecule binders of Shh protein, primary screen, biochemical, small-molecule microarray, 635/667 nm fluorescence (AID 1151); conditions: small-molecule microarray binding, 635 nm fluorescence; higher = more signal;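 further: Shh protein binding to compounds spotted on small-molecule microarray slides; score combines spot fluorescence intensity with signal-to-noise across triplicate slides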
smiles,measurement,setting,value
CC(C)CNC(=O)[C@@H]1c2ccccc2C(=O)N(Cc2ccccc2Cl)[C@H]1c1ccc(CO)cc1,composite z-score,[1],1.48
same,composite z-score,[2],0.844
same,composite z-score,[3],0.401
same,composite z-score,[4],-1.73
same,composite z-score,[5],-0.158
same,composite z-score,[6],0.223
same,z-score,[7],0.572
same,composite z-score,Lefty1,-0.785
same,composite z-score,[8],-0.215
same,z-score,[9],0.686 (inactive)
same,composite z-score,[10],-0.0721
same,z-score,[11],-0.121 (inactive)
same,z-score,[12],-0.431 (inactive)
same,z-score,[13],-0.179 (inactive)
same,z-score,[14],-0.867 (inactive)
same,composite z-score,[15],-0.222
same,composite z-score,[16],-0.204
same,composite z-score,Torsin-1A (Homo sapiens) [17],0.0521
same,composite z-score,Torsin-1A (Homo sapiens) [18],0.13
same,composite z-score,[19],0.145
C#CCN([C@H](/C=C/C1CC1)[C@@H](O)Cc1ccccc1)[C@@H](Cc1ccccc1)C(=O)OC,composite z-score,[1],0.482
same,composite z-score,[2],-0.517
same,composite z-score,[3],-0.113
same,composite z-score,[4],-0.408
same,composite z-score,[5],0.794
same,composite z-score,[6],-0.182
same,z-score,[7],3.47
same,composite z-score,Lefty1,0.683
same,composite z-score,[8],-0.34
same,z-score,[9],0.778 (inactive)
same,composite z-score,[10],-0.48
same,z-score,[11],-2.91 (inactive)
same,z-score,[12],-0.669 (inactive)
same,z-score,[13],3.21 (inactive)
same,z-score,[14],-0.765 (inactive)
same,composite z-score,[15],0.483
same,composite z-score,[16],0.0013
same,composite z-score,Torsin-1A (Homo sapiens) [17],0.0515
same,composite z-score,Torsin-1A (Homo sapiens) [18],-0.409
same,composite z-score,[19],1.08
C=CC[C@]1(C(=O)NCCCOC)N=C(c2ccc(OCCCO)cc2)O[C@H]1c1ccccc1,composite z-score,[1],1.19
same,composite z-score,[2],1.21
same,composite z-score,[3],0.0442
same,composite z-score,[4],-0.922
same,composite z-score,[5],1.29
same,composite z-score,[6],-0.9
same,z-score,[7],0.266
same,composite z-score,Lefty1,-0.689
same,composite z-score,[8],0.566
same,z-score,[9],0.436 (inactive)
same,composite z-score,[10],0.274
same,z-score,[11],-2.26 (inactive)
same,z-score,[12],-0.747 (inactive)
same,z-score,[13],0.857 (inactive)
same,z-score,[14],0.15 (inactive)
same,composite z-score,[15],-0.0374
same,composite z-score,[16],-0.0986
same,composite z-score,Torsin-1A (Homo sapiens) [17],0.872
same,composite z-score,Torsin-1A (Homo sapiens) [18],1.37
same,composite z-score,[19],-1.62
[N-]=[N+]=NCc1ccccc1[C@H]1OC(c2ccc(OCCCO)cc2)=N[C@@]1(Cc1ccccc1)C(=O)N1CCOCC1,composite z-score,[1],1.44
same,composite z-score,[2],1.26
same,composite z-score,[3],0.46
same,composite z-score,[4],0.992
same,composite z-score,[5],0.25
same,composite z-score,[6],1.48
same,z-score,[7],0.343
same,composite z-score,Lefty1,-0.155
same,composite z-score,[8],0.723
same,z-score,[9],-0.372 (inactive)
same,composite z-score,[10],0.896
same,z-score,[11],-3.73 (inactive)
same,z-score,[12],-0.78 (inactive)
same,z-score,[13],2.02 (inactive)
same,z-score,[14],-0.227 (inactive)
same,composite z-score,[15],1.08
same,composite z-score,[16],0.355
same,composite z-score,Torsin-1A (Homo sapiens) [17],1.47
same,composite z-score,Torsin-1A (Homo sapiens) [18],1.17
same,composite z-score,[19],-0.346
O=C1N(CCS(=O)(=O)c2ccccc2)c2ccccc2[C@@H]2OC(c3ccc(OCCCO)cc3)=N[C@]12CCS(=O)(=O)c1ccccc1,composite z-score,[1],0.7
same,composite z-score,[2],1.2
same,composite z-score,[3],0.575
same,composite z-score,[4],0.922
same,composite z-score,[5],1.38
same,composite z-score,[6],1.5
same,z-score,[7],-1.59
same,composite z-score,Lefty1,0.553
same,composite z-score,[8],0.465
same,z-score,[9],-3.78 (inactive)
same,composite z-score,[10],0.277
same,z-score,[11],-1.35 (inactive)
same,z-score,[12],0.647 (inactive)
same,z-score,[13],2.41 (inactive)
same,z-score,[14],0.103 (inactive)
same,composite z-score,[15],1.12
same,composite z-score,[16],0.103
same,composite z-score,Torsin-1A (Homo sapiens) [17],0.741
same,composite z-score,Torsin-1A (Homo sapiens) [18],1.43
same,composite z-score,[19],1.3
CC(C)C(=C=CC[C@@H](O)c1cccc(OCCO)c1)CCO,composite z-score,[1],0.241
same,composite z-score,[2],0.0895
same,composite z-score,[3],-0.0966
same,composite z-score,[4],0.236
same,composite z-score,[5],1.14
same,composite z-score,[6],1.61
same,z-score,[7],0.265
same,composite z-score,Lefty1,0.524
same,composite z-score,[8],0.271
same,z-score,[9],-0.852 (inactive)
same,composite z-score,[10],0.263
same,z-score,[11],-0.219 (inactive)
same,z-score,[12],-0.468 (inactive)
same,z-score,[13],1.37 (inactive)
same,z-score,[14],-0.755 (inactive)
same,composite z-score,[15],-0.236
same,composite z-score,[16],0.442
same,composite z-score,Torsin-1A (Homo sapiens) [17],0.462
same,composite z-score,Torsin-1A (Homo sapiens) [18],0.0336
same,composite z-score,[19],0.567
CC(c1ccccc1)C(O)C1C=CC2C(=O)N(c3ccccc3)C(=O)C2N1Nc1ccc(C#N)cc1 (stereo not given),composite z-score,[1],2.19
same,composite z-score,[2],1.22
same,composite z-score,[3],0.648
same,composite z-score,[4],0.993
same,composite z-score,[5],1.12
same,composite z-score,[6],0.329
same,z-score,[7],1.03
same,composite z-score,Lefty1,1.12
same,composite z-score,[8],0.772
same,z-score,[9],-0.424 (inactive)
same,composite z-score,[10],0.644
same,z-score,[11],-0.661 (inactive)
same,z-score,[12],-1.26 (inactive)
same,z-score,[13],-0.136 (inactive)
same,z-score,[14],0.721 (inactive)
same,composite z-score,[15],0.17
same,composite z-score,[16],0.179
same,composite z-score,Torsin-1A (Homo sapiens) [17],0.618
same,composite z-score,Torsin-1A (Homo sapiens) [18],0.739
same,composite z-score,[19],1.18
CN1C(=O)[C@]2(CCS(=O)(=O)c3ccccc3)N=C(c3ccc(OCCCO)cc3)O[C@@H]2c2ccccc21,composite z-score,[1],2.44
same,composite z-score,[2],1.27
same,composite z-score,[3],1.26
same,composite z-score,[4],0.495
same,composite z-score,[5],1.47
same,composite z-score,[6],0.699
same,z-score,[7],1.87
same,composite z-score,Lefty1,0.34
same,composite z-score,[8],0.318
same,z-score,[9],-1.76 (inactive)
same,composite z-score,[10],0.088
same,z-score,[11],-3.67 (inactive)
same,z-score,[12],1.24 (inactive)
same,z-score,[13],1.34 (inactive)
same,z-score,[14],-0.547 (inactive)
same,composite z-score,[15],0.294
same,composite z-score,[16],0.174
same,composite z-score,Torsin-1A (Homo sapiens) [17],0.0148
same,composite z-score,Torsin-1A (Homo sapiens) [18],1.16
same,composite z-score,[19],1.54
CCCC=C(CCC)[C@@H](NC(=O)c1ccco1)c1ccc(C(=O)OC)cc1,composite z-score,[1],1.24
same,composite z-score,[2],1.26
same,composite z-score,[3],0.601
same,composite z-score,[4],0.984
same,composite z-score,[5],0.649
same,composite z-score,[6],-0.181
same,z-score,[7],-1.67
same,composite z-score,Lefty1,0.119
same,composite z-score,[8],1.31
same,z-score,[9],2.66 (inactive)
same,composite z-score,[10],0.22
same,z-score,[11],-3.84 (inactive)
same,z-score,[12],0.737 (inactive)
same,z-score,[13],0.0143 (inactive)
same,z-score,[14],0.514 (inactive)
same,composite z-score,[15],1.92
same,composite z-score,[16],0.218
same,composite z-score,Torsin-1A (Homo sapiens) [17],0.0918
same,composite z-score,Torsin-1A (Homo sapiens) [18],0.918
same,composite z-score,[19],-0.276
